Measurements reported in the supplement of paper PMC10849652.
Targets with a hit are over-represented here; the source holds about 7,900 in all. About 0.6% of all pairs of compound and target were hits.

What was measured:
Test in all cases: log2 fold change, soluble protein after heating vs DMSO (PISA); higher = thermal stabilisation; K562 cells, 10 uM, 30 min; active = over 0.2 and 3.5 SD of the protein, either way, in both replicates (recomputed)
[1] = compound: CC1=C(C=C(C=C1)NC(=O)C2=CC(=CC=C2)C(C)(C)C#N)NC3=CC4=C(C=C3)N=CN(C4=O)C
Outline: (§1)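 For each measurement, 10 μM compound was applied for 30 min to K562 cells at 2×10^6 cells/mL. Aliquots were heated for 3 min across 48°C-58°C, pooled, and extracted in PBS with 0.5% NP-40 at 4°C; the supernatant after 21,000xg for 90 min was soluble protein. This was quantified by TMTpro 16plex LC-MS/MS with channel sums equalised, and thermal stability was reported relative to control samples from duplicates, on a log2 fold-change scale.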

[2] = compound: CC1=C(C=C(C=C1)NC(=O)C2=CC(=CC=C2)N(C)C)NC(=O)C3=CC=C(C=C3)O
Outline: as §1

[3] = compound: CC1=CC=C(C=C1)SC2=C3C=C(SC3=CN=C2)C(=O)N
Outline: as §1

[4] = compound: CC1=NC(=CC=C1)C2=C(N=C(N2)C(C)(C)C)C3=CC4=NC=CN=C4C=C3
Outline: as §1

Nexturastat A = compound: CCCCN(Cc1ccc(C(=O)NO)cc1)C(=O)Nc1ccccc1 [Nexturastat A]
Outline: as §1

vemurafenib = compound: CCCS(=O)(=O)Nc1ccc(F)c(C(=O)c2c[nH]c3ncc(-c4ccc(Cl)cc4)cc23)c1F [vemurafenib]
Outline: as §1

[5] = compound: CCCS(=O)(=O)Nc1ccc(F)c(C(=O)c2c[nH]c3ncc(Cl)cc23)c1F
Outline: as §1

[6] = compound: CCCc1cc(C)[nH]c(=O)c1CNC(=O)c1cc(-c2ccnc(N3CCN(C)CC3)c2)cc2c1cnn2C(C)C
Outline: as §1

givinostat = compound: CCN(CC)Cc1ccc2cc(COC(=O)Nc3ccc(C(=O)NO)cc3)ccc2c1 [givinostat]
Outline: as §1

barasertib = compound: CCN(CCCOc1ccc2c(Nc3cc(CC(=O)Nc4cccc(F)c4)[nH]n3)ncnc2c1)CCOP(=O)(O)O [barasertib]
Outline: as §1

Measured: log2 fold change

CHAC2 (UniProt Q8WUX2)
Chain of UniProt Q8WUX2 (Q8WUX2 whole entry, looked up): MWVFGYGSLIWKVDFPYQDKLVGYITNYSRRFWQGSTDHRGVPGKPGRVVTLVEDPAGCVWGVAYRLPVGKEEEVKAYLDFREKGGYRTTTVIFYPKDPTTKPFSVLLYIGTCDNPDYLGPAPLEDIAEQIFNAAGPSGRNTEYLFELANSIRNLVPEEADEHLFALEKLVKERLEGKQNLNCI
inactive: [1] -0.001 | [2] 0.025 | [3] 0.037 | [4] 0.015 | Nexturastat A -0.026 | vemurafenib 0.04 | [5] 0.031 | [6] -0.08 | givinostat 0.007 | barasertib 0.079

CNDP2 (UniProt Q96KP4)
inactive: [1] 0.021 | [2] -0.013 | [3] 0.04 | [4] 0.043 | Nexturastat A -0.131 | vemurafenib 0.016 | [5] 0.003 | [6] -0.052 | givinostat -0.087 | barasertib -0.004

C19orf53 (UniProt Q9UNZ5)
inactive: [1] 0.056 | [2] 0.016 | [3] -0.065 | [4] -0.196 | Nexturastat A 0.184 | vemurafenib -0.189 | [5] -0.044 | [6] 0.146 | givinostat 0.021 | barasertib -0.096

CDK8 (UniProt P49336)
inactive: [1] 0.002 | [2] -0.005 | [3] 0.322 | [4] 0.064 | Nexturastat A -0.125 | vemurafenib 0.041 | [5] 0.044 | [6] -0.081 | givinostat 0.02 | barasertib -0.343

CDK1 (UniProt P06493)
inactive: [1] 0.017 | [2] -0.017 | [3] 0.004 | [4] 0.036 | Nexturastat A -0.015 | vemurafenib 0.029 | [5] 0.02 | [6] 0.001 | givinostat 0.048 | barasertib 0.001

CFAP36 isoform 2 (UniProt Q96G28)
inactive: [1] 0.005 | [2] 0.024 | [3] 0.054 | [4] 0.066 | Nexturastat A 0.023 | vemurafenib -0.041 | [5] 0.012 | [6] -0.061 | givinostat -0.003 | barasertib 0.03

CA8 (UniProt P35219)
inactive: [1] -0.024 | [2] -0.081 | [3] 0.041 | [4] 0.006 | Nexturastat A -0.058 | vemurafenib 0.004 | [5] 0.02 | [6] -0.002 | givinostat 0.077 | barasertib 0.034

CLUH, A0A494C0R8
inactive: [1] 0.008 | [2] -0.077 | [3] -0.02 | [4] 0.124 | Nexturastat A 0.068 | vemurafenib -0.121 | [5] -0.072 | [6] 0.016 | givinostat 0.092 | barasertib -0.043

CIZ1 (UniProt Q9ULV3)
inactive: [1] -0.02 | [2] -0.027 | [3] -0.022 | [4] 0.059 | Nexturastat A 0.011 | vemurafenib -0.018 | [5] -0.007 | [6] -0.033 | givinostat 0.017 | barasertib 0.001

CPSF6 isoform 2 (UniProt Q16630)
inactive: [1] 0.054 | [2] 0.02 | [3] -0.027 | [4] 0.02 | Nexturastat A -0.042 | vemurafenib 0.001 | [5] -0.069 | [6] 0.035 | givinostat 0.048 | barasertib -0.042

CPD (UniProt O75976)
inactive: [1] -0.017 | [2] 0 | [3] -0.01 | [4] -0.016 | Nexturastat A -0.001 | vemurafenib -0.017 | [5] -0.021 | [6] -0.062 | givinostat 0.016 | barasertib 0.011

CS (UniProt O75390)
Chain of UniProt O75390 (O75390 whole entry, looked up): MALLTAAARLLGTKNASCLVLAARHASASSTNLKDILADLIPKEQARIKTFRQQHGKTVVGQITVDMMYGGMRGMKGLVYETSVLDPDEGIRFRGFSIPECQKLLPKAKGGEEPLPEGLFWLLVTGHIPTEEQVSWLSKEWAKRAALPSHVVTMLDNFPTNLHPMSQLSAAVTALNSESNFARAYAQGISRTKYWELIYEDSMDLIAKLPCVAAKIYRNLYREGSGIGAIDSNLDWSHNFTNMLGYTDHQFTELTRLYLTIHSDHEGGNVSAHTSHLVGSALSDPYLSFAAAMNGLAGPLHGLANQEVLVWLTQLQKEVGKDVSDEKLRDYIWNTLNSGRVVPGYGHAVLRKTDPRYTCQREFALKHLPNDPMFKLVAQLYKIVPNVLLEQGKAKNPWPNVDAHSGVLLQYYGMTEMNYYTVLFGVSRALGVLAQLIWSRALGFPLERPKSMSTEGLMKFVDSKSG
inactive: [1] -0.026 | [2] -0.002 | [3] 0.014 | [4] 0.07 | Nexturastat A -0.125 | vemurafenib 0.023 | [5] 0.033 | [6] 0 | givinostat -0.041 | barasertib 0.027

CD81 (UniProt P60033)
Chain of UniProt P60033 (P60033 whole entry, looked up): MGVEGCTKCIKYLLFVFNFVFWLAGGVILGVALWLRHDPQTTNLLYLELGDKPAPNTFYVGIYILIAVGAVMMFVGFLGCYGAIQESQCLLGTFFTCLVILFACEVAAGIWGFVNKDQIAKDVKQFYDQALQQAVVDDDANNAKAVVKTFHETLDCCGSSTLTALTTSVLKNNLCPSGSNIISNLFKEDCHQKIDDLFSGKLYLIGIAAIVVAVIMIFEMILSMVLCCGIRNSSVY
inactive: [1] 0.039 | [2] 0.112 | [3] 0.069 | [4] 0.054 | Nexturastat A -0.027 | vemurafenib 0.156 | [5] -0.08 | [6] -0.06 | givinostat 0.016 | barasertib -0.008

CASP8 isoform 9 (UniProt Q14790)
Chain of UniProt Q14790 (Q14790 whole entry, looked up): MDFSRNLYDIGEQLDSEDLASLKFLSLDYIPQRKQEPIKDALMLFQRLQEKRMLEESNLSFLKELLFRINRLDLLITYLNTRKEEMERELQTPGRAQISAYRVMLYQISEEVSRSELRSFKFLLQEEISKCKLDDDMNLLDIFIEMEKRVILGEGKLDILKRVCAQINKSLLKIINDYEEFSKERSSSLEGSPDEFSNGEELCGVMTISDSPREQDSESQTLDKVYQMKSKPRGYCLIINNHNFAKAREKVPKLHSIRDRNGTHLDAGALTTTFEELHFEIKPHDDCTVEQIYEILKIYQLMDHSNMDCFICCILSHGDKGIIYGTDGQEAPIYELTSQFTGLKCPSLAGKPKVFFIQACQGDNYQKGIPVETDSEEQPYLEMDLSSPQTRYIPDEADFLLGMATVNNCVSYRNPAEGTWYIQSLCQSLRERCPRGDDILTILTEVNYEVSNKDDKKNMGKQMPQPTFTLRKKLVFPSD
inactive: [1] -0.054 | [2] -0.092 | [3] 0.017 | [4] -0.049 | Nexturastat A 0.064 | vemurafenib 0 | [5] 0.177 | [6] 0.114 | givinostat 0.115 | barasertib 0

CDK5RAP3 isoform 4 (UniProt Q96JB5)
inactive: [1] 0.018 | [2] -0.035 | [3] 0.008 | [4] 0.015 | Nexturastat A 0.051 | vemurafenib 0.044 | [5] 0.077 | [6] -0.015 | givinostat 0.109 | barasertib 0.029

CDC42SE1 (UniProt Q9NRR8)
Chain of UniProt Q9NRR8 (Q9NRR8 whole entry, looked up): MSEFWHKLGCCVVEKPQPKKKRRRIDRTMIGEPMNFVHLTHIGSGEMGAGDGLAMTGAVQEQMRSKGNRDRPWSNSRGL
inactive: [1] 0.132 | [2] 0.059 | [3] 0.016 | [4] -0.09 | Nexturastat A -0.115 | vemurafenib -0.007 | [5] 0.051 | [6] -0.705 | givinostat -0.236 | barasertib 0.071

CHCHD2 (UniProt Q9Y6H1)
Chain of UniProt Q9Y6H1 (Q9Y6H1 whole entry, looked up): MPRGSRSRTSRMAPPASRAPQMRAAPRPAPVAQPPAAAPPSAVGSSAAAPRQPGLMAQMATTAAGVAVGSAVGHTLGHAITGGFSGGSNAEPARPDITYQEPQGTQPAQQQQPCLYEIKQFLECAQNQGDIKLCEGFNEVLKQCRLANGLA
inactive: [1] 0.019 | [2] -0.037 | [3] 0.282 | [4] 0.004 | Nexturastat A -0.047 | vemurafenib -0.028 | [5] -0.019 | [6] -0.09 | givinostat -0.042 | barasertib 0.008

CDKN1B (UniProt P46527)
inactive: [1] -0.016 | [2] -0.009 | [3] -0.026 | [4] 0 | Nexturastat A 0.148 | vemurafenib -0.176 | [5] -0.048 | [6] 0.057 | givinostat 0.051 | barasertib -0.063

CSK (UniProt P41240)
active: [1] 0.325
inactive: [2] -0.091 | [3] -0.01 | [4] 0.019 | Nexturastat A -0.046 | vemurafenib 0.072 | [5] 0.054 | [6] 0.034 | givinostat 0.035 | barasertib 0.004

CETN3 (UniProt O15182)
inactive: [1] 0.001 | [2] 0.012 | [3] -0.099 | [4] -0.102 | Nexturastat A -0.01 | vemurafenib -0.056 | [5] -0.164 | [6] -0.116 | givinostat 0.008 | barasertib 0.043

COPS4 (UniProt Q9BT78)
inactive: [1] -0.001 | [2] -0.019 | [3] 0.019 | [4] 0.033 | Nexturastat A -0.062 | vemurafenib 0.049 | [5] 0.071 | [6] -0.037 | givinostat -0.025 | barasertib -0.002

CNN2 (UniProt Q99439)
inactive: [1] 0.034 | [2] -0.037 | [3] 0.035 | [4] 0.023 | Nexturastat A -0.042 | vemurafenib 0.085 | [5] 0.073 | [6] 0.003 | givinostat 0.063 | barasertib 0.077

CSNK2B (UniProt P67870)
Chain of UniProt P67870 (P67870 whole entry, looked up): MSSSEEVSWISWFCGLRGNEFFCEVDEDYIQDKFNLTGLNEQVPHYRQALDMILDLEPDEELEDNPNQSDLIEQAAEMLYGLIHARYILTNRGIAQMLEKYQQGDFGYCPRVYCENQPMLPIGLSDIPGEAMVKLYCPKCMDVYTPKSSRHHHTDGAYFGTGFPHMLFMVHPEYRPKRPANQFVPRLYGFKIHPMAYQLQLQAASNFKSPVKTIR
inactive: [1] -0.019 | [2] 0.021 | [3] -0.032 | [4] 0.066 | Nexturastat A -0.021 | vemurafenib 0.026 | [5] 0.016 | [6] -0.034 | givinostat -0.03 | barasertib -0.008

CDC42EP1 (UniProt Q00587)
Chain of UniProt Q00587 (Q00587 whole entry, looked up): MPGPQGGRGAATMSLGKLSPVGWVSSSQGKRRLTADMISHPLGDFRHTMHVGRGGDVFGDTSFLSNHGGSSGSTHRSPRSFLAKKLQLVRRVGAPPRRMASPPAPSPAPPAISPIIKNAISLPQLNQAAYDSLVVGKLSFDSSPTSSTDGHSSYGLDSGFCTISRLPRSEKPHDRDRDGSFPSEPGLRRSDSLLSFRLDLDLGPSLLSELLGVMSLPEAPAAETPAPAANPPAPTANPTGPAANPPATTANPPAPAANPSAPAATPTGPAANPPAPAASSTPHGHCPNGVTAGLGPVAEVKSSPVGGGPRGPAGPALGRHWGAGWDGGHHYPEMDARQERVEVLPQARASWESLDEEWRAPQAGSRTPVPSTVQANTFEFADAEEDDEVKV
inactive: [1] -0.005 | [2] 0.034 | [3] -0.002 | [4] 0.073 | Nexturastat A 0.022 | vemurafenib 0.011 | [5] -0.022 | [6] 0.075 | givinostat 0.15 | barasertib -0.004

CCAR1 (UniProt Q8IX12)
Chain of UniProt Q8IX12 (Q8IX12 whole entry, looked up): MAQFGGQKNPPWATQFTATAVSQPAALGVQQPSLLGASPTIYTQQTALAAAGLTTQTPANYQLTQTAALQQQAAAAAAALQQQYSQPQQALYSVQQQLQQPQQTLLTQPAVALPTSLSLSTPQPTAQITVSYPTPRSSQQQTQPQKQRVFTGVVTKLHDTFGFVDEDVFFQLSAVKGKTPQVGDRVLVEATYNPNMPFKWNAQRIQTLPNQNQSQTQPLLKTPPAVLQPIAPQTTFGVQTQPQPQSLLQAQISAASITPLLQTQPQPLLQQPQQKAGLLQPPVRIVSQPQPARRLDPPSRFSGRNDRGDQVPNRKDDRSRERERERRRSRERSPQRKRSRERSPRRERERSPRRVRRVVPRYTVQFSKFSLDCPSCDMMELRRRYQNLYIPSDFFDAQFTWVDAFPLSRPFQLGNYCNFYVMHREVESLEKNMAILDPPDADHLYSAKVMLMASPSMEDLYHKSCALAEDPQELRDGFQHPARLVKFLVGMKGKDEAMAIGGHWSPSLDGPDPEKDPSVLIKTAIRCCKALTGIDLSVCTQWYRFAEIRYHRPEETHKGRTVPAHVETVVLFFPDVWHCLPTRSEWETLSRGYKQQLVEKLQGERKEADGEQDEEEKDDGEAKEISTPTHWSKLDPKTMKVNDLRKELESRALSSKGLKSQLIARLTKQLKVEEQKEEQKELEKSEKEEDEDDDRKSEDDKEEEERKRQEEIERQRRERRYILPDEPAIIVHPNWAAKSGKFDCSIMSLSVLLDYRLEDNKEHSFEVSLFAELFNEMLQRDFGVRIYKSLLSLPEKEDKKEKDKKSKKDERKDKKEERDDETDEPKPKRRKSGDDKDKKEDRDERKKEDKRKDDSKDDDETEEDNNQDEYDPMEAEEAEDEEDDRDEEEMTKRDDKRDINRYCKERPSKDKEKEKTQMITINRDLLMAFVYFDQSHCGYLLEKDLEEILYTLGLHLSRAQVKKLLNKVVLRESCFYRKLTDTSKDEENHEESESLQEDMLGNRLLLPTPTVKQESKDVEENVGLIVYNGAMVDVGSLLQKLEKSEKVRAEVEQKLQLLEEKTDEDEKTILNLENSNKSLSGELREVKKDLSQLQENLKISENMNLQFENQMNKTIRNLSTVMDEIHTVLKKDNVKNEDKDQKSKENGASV
inactive: [1] 0.03 | [2] -0.046 | [3] -0.001 | [4] -0.017 | Nexturastat A 0.071 | vemurafenib 0.007 | [5] 0.006 | [6] -0.045 | givinostat 0.027 | barasertib -0.04

COX5A (UniProt P20674)
Chain of UniProt P20674 (P20674 whole entry, looked up): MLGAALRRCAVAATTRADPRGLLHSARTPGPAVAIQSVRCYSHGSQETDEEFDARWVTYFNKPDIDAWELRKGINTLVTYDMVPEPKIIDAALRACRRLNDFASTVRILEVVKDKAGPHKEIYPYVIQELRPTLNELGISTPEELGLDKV
inactive: [1] -0.005 | [2] -0.074 | [3] 0 | [4] -0.016 | Nexturastat A 0.072 | vemurafenib 0.165 | [5] -0.114 | [6] -0.093 | givinostat -0.092 | barasertib 0.085

CCNT1 (UniProt O60563)
Chain of UniProt O60563 (O60563 whole entry, looked up): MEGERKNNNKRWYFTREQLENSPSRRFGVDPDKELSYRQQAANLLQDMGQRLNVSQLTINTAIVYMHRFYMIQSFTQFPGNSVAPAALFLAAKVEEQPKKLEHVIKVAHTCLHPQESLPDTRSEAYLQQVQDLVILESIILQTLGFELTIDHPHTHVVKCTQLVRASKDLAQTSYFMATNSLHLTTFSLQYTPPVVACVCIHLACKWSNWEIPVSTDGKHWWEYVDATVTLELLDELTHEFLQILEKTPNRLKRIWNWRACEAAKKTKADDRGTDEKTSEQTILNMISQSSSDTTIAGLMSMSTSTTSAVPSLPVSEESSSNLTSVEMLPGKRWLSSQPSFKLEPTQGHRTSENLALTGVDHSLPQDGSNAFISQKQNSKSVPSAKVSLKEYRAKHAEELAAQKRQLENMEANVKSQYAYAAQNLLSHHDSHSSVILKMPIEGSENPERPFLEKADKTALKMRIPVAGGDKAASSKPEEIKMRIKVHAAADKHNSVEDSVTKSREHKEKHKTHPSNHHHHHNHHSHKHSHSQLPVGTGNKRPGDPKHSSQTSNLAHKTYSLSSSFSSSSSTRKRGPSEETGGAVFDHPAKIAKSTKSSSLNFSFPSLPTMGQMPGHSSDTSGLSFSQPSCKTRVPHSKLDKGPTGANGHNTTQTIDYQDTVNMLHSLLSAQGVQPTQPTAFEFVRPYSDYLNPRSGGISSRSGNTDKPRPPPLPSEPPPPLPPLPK
inactive: [1] -0.033 | [2] -0.018 | [3] -0.02 | [4] 0.005 | Nexturastat A 0.218 | vemurafenib 0.027 | [5] 0.007 | [6] 0.023 | givinostat 0.022 | barasertib 0.022

CDK12 (UniProt Q9NYV4)
inactive: [1] 0.049 | [2] -0.001 | [3] -0.079 | [4] -0.077 | Nexturastat A 0.278 | vemurafenib -0.047 | [5] -0.002 | [6] 0.104 | givinostat 0.026 | barasertib -0.083

CHP1 (UniProt Q99653)
inactive: [1] -0.048 | [2] -0.016 | [3] -0.112 | [4] 0.021 | Nexturastat A 0.016 | vemurafenib 0.141 | [5] -0.042 | [6] 0.008 | givinostat -0.035 | barasertib 0.009

CSTF3 (UniProt Q12996)
Chain of UniProt Q12996 (Q12996 whole entry, looked up): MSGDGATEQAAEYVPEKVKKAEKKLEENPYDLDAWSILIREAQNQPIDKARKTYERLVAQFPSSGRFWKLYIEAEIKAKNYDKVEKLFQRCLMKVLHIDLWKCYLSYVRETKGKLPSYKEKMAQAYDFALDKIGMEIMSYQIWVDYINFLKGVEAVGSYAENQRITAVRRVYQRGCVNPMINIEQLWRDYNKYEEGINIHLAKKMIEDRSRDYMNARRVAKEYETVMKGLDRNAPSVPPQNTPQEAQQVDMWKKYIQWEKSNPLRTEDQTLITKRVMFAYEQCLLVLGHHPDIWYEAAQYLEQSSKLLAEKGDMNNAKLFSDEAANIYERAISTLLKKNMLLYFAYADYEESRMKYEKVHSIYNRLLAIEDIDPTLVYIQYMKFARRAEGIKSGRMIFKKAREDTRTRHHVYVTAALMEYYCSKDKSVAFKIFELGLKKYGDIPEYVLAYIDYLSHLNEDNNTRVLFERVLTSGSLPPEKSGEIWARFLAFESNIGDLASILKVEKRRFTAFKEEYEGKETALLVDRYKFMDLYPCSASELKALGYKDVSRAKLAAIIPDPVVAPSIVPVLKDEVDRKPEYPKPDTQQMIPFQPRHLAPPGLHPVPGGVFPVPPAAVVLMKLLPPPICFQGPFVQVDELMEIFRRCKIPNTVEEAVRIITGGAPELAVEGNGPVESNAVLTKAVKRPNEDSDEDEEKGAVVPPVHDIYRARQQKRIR
inactive: [1] -0.038 | [2] 0.014 | [3] -0.005 | [4] 0.006 | Nexturastat A -0.072 | vemurafenib -0.005 | [5] -0.008 | [6] -0.029 | givinostat -0.05 | barasertib 0.007
